The target of experiment [1] is human Norepinephrine Transporter (NET), SLC6A2 (gene 6530) (UniProt P23975). The experiment can be described thus: NVS_TR_hNET: NovaScreen (NVS) Transporter Assay for human Norepinephrine Transporter (NET) (AID 2283377).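 Further: cell-free membrane protein extracted from CHO cells expressing human NET.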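 On AC50: displacement of radioligand from human NET seen as loss of scintillation signal.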 In short, it runs like this: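 CHO cell extracts expressing the transporter; tritiated or iodinated tracer displaced competitively; filtration plus scintillation readout at 1 h. Single-point duplicates at 25 uM, concentration series for follow-up; activity = signal drop relative to DMSO.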
Sequence of human Norepinephrine Transporter (NET), SLC6A2 (gene 6530) (P23975 whole entry, looked up): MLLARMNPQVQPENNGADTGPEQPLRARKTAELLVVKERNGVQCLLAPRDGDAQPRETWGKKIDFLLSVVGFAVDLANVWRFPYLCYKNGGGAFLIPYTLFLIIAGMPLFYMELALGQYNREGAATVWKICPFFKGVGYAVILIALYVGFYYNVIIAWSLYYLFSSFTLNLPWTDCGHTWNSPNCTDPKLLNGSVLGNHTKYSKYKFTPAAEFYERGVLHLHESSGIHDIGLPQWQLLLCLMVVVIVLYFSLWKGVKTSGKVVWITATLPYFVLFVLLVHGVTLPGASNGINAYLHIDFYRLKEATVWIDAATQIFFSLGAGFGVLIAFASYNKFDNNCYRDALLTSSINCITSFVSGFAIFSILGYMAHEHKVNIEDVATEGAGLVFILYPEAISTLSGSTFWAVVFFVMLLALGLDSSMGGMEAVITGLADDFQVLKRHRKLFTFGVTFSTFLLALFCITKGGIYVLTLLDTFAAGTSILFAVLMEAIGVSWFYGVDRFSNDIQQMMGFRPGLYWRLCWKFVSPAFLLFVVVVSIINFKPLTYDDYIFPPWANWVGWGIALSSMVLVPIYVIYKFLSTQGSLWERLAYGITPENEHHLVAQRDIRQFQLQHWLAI

Experiment [2] concerns the target mouse Estrogen Receptor alpha (Era), Esr1 (gene 13982) (UniProt P19785). The experiment can be described thus: NVS_NR_mERa: NovaScreen (NVS) Nuclear Receptor Binding Assay for mouse Estrogen Receptor alpha (Era) (AID 2283378).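 Further: hit means loss of bound radioligand signal relative to DMSO.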 In short, it runs like this:
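Test chemicals competed against a specific radioligand for binding to cell-free mouse Era. Duplicate wells at 25 uM were read 18 hours later by filter-based radiodetection, with loss of signal against DMSO scored as activity.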

Experiment [3] concerns the target Agonist Androgen Response Element (ARE), AR (gene 367) (UniProt P10275). The experiment can be described thus: OT_AR_ARELUC_AG_1440: Odyssey Thera (OT) 24-hour CHO-K1 Luciferase Assay for Agonist Androgen Response Element (ARE) (AID 2283379). In short, it runs like this:
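Gain-of-signal reporter endpoint: cells (CHO-K1, hamster) are treated 24 h, luciferin/ATP reagent added, and luminescence compared with DMSO baseline.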

Experiment [4] addresses Estrogen receptor (Homo sapiens) (UniProt P03372). The experiment can be described thus: OT_ERa_GFPERaERE_0480: Odyssey Thera (OT) 8-hour HeLa Transcription Induction Assay for Estrogen Receptor (AID 2283381; active means hit-call score of the fitted dose curve at least 0.9, where 1 is the maximum; inactive means score below 0.9). In short, it runs like this: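 Fluorescence microscopy with high-content image analysis measures ERE-driven GFP induction in HeLa cells at 8 h post-dose. Increases fitted against DMSO baseline.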

Experiment [5] has the same target. The experiment can be described thus: OT_ERa_GFPERaERE_0120: Odyssey Thera (OT) 2-hour HeLa Transcription Induction Assay for Estrogen Receptor (AID 2283382). In short, it runs like this: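 Fluorescence-microscopy images of the GFP-ERα/ERE reporter, scored by high-content image algorithms, give the readout. HeLa exposure lasted 2 h, and only signal increase over DMSO was fitted.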

In experiment [6] the target is Peroxisome proliferator-activated receptor gamma (Homo sapiens) (UniProt P37231). In words: OT_PPARg_PPARgSRC1_0480: Odyssey Thera (OT) 8-hour Protein-Complementation Assay for Peroxisome Proliferator-activated Receptor Gamma / SRC-1 Co-activator (AID 2283387).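 Further: nuclear to cytoplasmic split Venus YFP fluorescence ratio reporting PPARg SRC-1 interaction.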 In short, it runs like this: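 Protein-fragment complementation of split Venus YFP reports PPARg/SRC-1 interaction in HEK293T (transfected 48 h before treatment), exposed 8 h. Readout: N/C fluorescence ratio at 488 nm from imaging, Draq5 for segmentation, positive fit relative to DMSO.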
Sequence of Peroxisome proliferator-activated receptor gamma (Homo sapiens) (P37231 whole entry, looked up, the tested form may be a part): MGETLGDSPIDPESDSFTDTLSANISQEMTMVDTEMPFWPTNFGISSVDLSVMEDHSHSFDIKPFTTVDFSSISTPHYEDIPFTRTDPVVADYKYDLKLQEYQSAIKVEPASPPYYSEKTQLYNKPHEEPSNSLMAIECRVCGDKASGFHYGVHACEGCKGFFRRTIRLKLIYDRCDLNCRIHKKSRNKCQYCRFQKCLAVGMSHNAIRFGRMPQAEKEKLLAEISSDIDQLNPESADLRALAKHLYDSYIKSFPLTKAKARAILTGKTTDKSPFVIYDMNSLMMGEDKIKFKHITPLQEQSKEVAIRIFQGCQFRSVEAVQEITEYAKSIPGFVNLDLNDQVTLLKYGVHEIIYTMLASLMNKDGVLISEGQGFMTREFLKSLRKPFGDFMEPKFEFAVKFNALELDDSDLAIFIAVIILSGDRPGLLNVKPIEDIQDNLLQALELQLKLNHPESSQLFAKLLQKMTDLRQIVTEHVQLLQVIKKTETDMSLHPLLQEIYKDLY

For experiment [7] the target is unchanged. In words: OT_PPARg_PPARgSRC1_1440: Odyssey Thera (OT) 24-hour Protein-Complementation Assay for Peroxisome Proliferator-activated Receptor Gamma/ SRC-1 Co-activator (AID 2283388).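 Further: nuclear to cytoplasmic ratio of reconstituted Venus YFP fluorescence in fixed imaged cells.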 In short, it runs like this:
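Transient HEK293T, YFP fragments 1-158/159-239 (mutant IFP1/IFP2) fused to PPARg/SRC-1; 24 h dosing; fix 4% formaldehyde, Draq5; Opera imaging 488/635 nm; N/C ratio, gain vs DMSO.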

Experiment [8] addresses Estrogen receptor beta (Homo sapiens) (UniProt Q92731). The experiment can be described thus: OT_ER_ERbERb_1440: Odyssey Thera (OT) 24-hour HEK293T Protein-Complementation Assay for Estrogen Receptor-beta/-beta Homodimer (AID 2283380).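 Further: scored as signal increase over DMSO baseline for both agonists and antagonists.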 In short, it runs like this:
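HEK293T cells stably expressing ER beta LBD (aa 310-547) homodimer fragment-complementation reporter, dosed 24 h. Cells formaldehyde-fixed, Draq5-stained; gain in nuclear (agonist) or nuclear plus cytoplasmic (antagonist) fluorescence versus DMSO read by laser scanning cytometry.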

A short description of experiment [9]: CEETOX_H295R_11DCORT: CeeTox H295R High-throughput Steroidogenesis Assay for 11-Deoxycortisol (11DCORT) (AID 2283432; active means hit-call score of the fitted dose curve at least 0.9, where 1 is the maximum; inactive means score below 0.9;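 on AC50: 11-deoxycortisol secreted into the medium measured by LC-MS/MS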). To be noted: actives raise or lower the signal. In short, it runs like this: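 Human adrenal H295R cells were prestimulated with 10 uM forskolin for 48 h, then exposed to test chemical (0.1% DMSO final) for 48 h. Medium 11-deoxycortisol was quantified by MTBE extraction and HPLC-MS/MS; bidirectional fitting relative to DMSO.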

A short description of experiment [10]: CEETOX_H295R_OHPREG: CeeTox H295R High-throughput Steroidogenesis Assay for OH-Pregnenolone (OHPREG) (AID 2283434; active means hit-call score of the fitted dose curve at least 0.9, where 1 is the maximum; inactive means score below 0.9). To be noted: actives raise or lower the signal. In short, it runs like this: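 H295R, 10 uM forskolin pre-stim 48 h; test chemical 48 h, 0.1% DMSO final. MTBE extraction, reverse-phase C18 HPLC-ESI+ MS/MS of medium. Gain/loss vs DMSO; viability by MTT in same wells.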

Experiment [11] in a line: CEETOX_H295R_CORTIC: CeeTox H295R High-throughput Steroidogenesis Assay for Corticosterone (CORTIC) (AID 2283437; active means hit-call score of the fitted dose curve at least 0.9, where 1 is the maximum; inactive means score below 0.9;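 further: corticosterone secreted into medium quantified by mass spectrometry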). To be noted: actives raise or lower the signal. In short, it runs like this:
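48 h forskolin (10 uM) prestim, then 48 h chemical exposure, final DMSO 0.1%. Readout: corticosterone in medium by LC-MS/MS after MTBE extraction. Gain/loss fit vs DMSO; MTT viability in same wells.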

Experiment [12] can be described thus: CEETOX_H295R_CORTISOL: CeeTox H295R High-throughput Steroidogenesis Assay for Cortisol (AID 2283438; active means hit-call score of the fitted dose curve at least 0.9, where 1 is the maximum; inactive means score below 0.9;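 further: cortisol secreted into medium quantified by LC-MS/MS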). Conditions: actives raise or lower the signal. In short, it runs like this:
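Cortisol measured by HPLC-MS/MS after MTBE extraction of medium from H295R cells exposed 48 h to chemical (0.1% DMSO), following 48 h prestimulation with 10 uM forskolin. Viability assessed by MTT in the same wells.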

Experiment [13] is described as follows: CEETOX_H295R_DOC: CeeTox H295R High-throughput Steroidogenesis Assay for DOC (AID 2283439; active means hit-call score of the fitted dose curve at least 0.9, where 1 is the maximum; inactive means score below 0.9). Conditions: actives raise or lower the signal. In short, it runs like this:
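11-Deoxycorticosterone quantified in medium by MTBE extraction and HPLC-MS/MS after 48 h chemical exposure (0.1% DMSO) of forskolin-primed (10 uM, 48 h) H295R cells. Same-well MTT viability; data fitted bidirectionally against DMSO.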

The nature of experiment [14]: CEETOX_H295R_ESTRADIOL: CeeTox H295R High-throughput Steroidogenesis Assay for Estradiol (AID 2283440; active means hit-call score of the fitted dose curve at least 0.9, where 1 is the maximum; inactive means score below 0.9;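 further: estradiol secreted into medium quantified by LC-MS/MS after dansyl derivatisation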). Conditions: actives raise or lower the signal. In short, it runs like this:
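Following OECD 456 with minor changes, H295R cells received 10 uM forskolin for 48 h and then test chemical for 48 h. Hormone output was read by HPLC-MS/MS, with cytotoxic concentrations diluted until MTT viability reached ≥70%.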

The target in experiment [15] is rat Serotonin Transporter (SERT), Slc6a4 (gene 25553) (UniProt P31652). The experiment can be described thus: NVS_TR_rSERT: NovaScreen (NVS) Transporter Assay for rat Serotonin Transporter (SERT) (AID 2283375). In short, it runs like this:
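Steps: rat forebrain membranes dosed with chemical (25 uM duplicate primary; concentration series for actives); 1 h incubation; labelled ligand bound, filtered, counted by scintillation. Activity scored as signal loss vs DMSO.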

Experiment [16] deals with Bile acid receptor (Homo sapiens) (UniProt Q96RI1). In words: OT_FXR_FXRSRC1_0480: Odyssey Thera (OT) 8-hour HEK293T Protein-Complementation Assay for Farnesoid X receptor/SRC-1 Co-activator (AID 2283383). In short, it runs like this: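 Binding of FXR to coactivator SRC-1 was read as fluorescence from a reconstituted split reporter in HEK293T cells, 8 h after chemical addition. Only increases in signal versus DMSO were fit.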
Sequence of Bile acid receptor (Homo sapiens) (Q96RI1 whole entry, looked up): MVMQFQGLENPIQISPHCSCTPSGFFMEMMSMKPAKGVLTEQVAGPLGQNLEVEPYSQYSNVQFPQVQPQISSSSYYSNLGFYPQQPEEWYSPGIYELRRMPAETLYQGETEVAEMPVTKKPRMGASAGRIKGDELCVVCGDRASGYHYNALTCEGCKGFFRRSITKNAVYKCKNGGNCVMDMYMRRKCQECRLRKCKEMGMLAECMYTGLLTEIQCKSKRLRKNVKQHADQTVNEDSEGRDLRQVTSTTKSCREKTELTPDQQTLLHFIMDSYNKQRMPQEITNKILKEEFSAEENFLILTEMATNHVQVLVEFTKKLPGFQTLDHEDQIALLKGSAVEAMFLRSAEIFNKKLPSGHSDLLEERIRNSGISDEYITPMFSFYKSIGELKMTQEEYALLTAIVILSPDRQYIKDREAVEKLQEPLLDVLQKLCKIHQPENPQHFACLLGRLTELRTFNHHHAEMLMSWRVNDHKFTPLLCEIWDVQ

For experiment [17] the target is unchanged. The experiment can be described thus: OT_FXR_FXRSRC1_1440: Odyssey Thera (OT) 24-hour HEK293T Protein-Complementation Assay for Farnesoid X receptor/SRC-1 Co-activator (AID 2283384). In short, it runs like this:
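Protein-fragment complementation: FXR and SRC-1 fused to reporter fragments that reassemble on interaction, read by fluorescence intensity. Human HEK293T cells measured 24 h post-dose; positive-direction fit versus DMSO.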

For experiment [18], the target named is Retinoic acid receptor RXR-alpha (Homo sapiens) (UniProt P19793). In words: OT_NURR1_NURR1RXRa_0480: Odyssey Thera (OT) 8-hour HEK293T Protein Complementation Assay for Nurr1/retinoid X receptor (RXR) (AID 2283385). In short, it runs like this:
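Interaction of Nurr1 with RXRα read as reconstituted reporter fluorescence in a HEK293T fragment-complementation system, 8 h post-treatment; increase over DMSO baseline analysed.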

For experiment [19] the target is unchanged. In words: OT_NURR1_NURR1RXRa_1440: Odyssey Thera (OT) 24-hour HEK293T Protein Complementation Assay for Nurr1/retinoid X receptor (RXR) (AID 2283386). In short, it runs like this: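 Gain in fluorescence, fitted relative to DMSO, reflects Nurr1–RXRα association in HEK293T cells after 24 h dosing. Bait and prey are each linked to a reporter-protein fragment that reassembles on interaction.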

The nature of experiment [20]: CEETOX_H295R_ANDR: CeeTox H295R High-throughput Steroidogenesis Assay for Androstenedione (ANDR) (AID 2283436; active means hit-call score of the fitted dose curve at least 0.9, where 1 is the maximum; inactive means score below 0.9). Conditions: actives raise or lower the signal. In short, it runs like this:
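48 h chemical exposure, H295R cells, DMEM/F12 + ITS+ and Nu-Serum. Medium androstenedione: MTBE extraction, C18 reverse-phase HPLC, ESI+ MS/MS. Fit bidirectional vs DMSO; MTT viability in same wells.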

Where “and” joins values, the source holds several entries; their conditions need not be identical. Identical values can stand only once. Records with an inconclusive call do not appear. Where a structure was tested more than once in an assay, its records may differ in their call. Calls of active or inactive are those of the source. How the source made its calls, unless noted: active means hit-call score of the fitted dose curve at least 0.9, where 1 is the maximum; inconclusive means response in the unintended direction; inactive means score below 0.9.

The values below come from PubChem BioAssay (EPA / NIEHS).

Sequence of Agonist Androgen Response Element (ARE), AR (gene 367) (P10275 whole entry, looked up): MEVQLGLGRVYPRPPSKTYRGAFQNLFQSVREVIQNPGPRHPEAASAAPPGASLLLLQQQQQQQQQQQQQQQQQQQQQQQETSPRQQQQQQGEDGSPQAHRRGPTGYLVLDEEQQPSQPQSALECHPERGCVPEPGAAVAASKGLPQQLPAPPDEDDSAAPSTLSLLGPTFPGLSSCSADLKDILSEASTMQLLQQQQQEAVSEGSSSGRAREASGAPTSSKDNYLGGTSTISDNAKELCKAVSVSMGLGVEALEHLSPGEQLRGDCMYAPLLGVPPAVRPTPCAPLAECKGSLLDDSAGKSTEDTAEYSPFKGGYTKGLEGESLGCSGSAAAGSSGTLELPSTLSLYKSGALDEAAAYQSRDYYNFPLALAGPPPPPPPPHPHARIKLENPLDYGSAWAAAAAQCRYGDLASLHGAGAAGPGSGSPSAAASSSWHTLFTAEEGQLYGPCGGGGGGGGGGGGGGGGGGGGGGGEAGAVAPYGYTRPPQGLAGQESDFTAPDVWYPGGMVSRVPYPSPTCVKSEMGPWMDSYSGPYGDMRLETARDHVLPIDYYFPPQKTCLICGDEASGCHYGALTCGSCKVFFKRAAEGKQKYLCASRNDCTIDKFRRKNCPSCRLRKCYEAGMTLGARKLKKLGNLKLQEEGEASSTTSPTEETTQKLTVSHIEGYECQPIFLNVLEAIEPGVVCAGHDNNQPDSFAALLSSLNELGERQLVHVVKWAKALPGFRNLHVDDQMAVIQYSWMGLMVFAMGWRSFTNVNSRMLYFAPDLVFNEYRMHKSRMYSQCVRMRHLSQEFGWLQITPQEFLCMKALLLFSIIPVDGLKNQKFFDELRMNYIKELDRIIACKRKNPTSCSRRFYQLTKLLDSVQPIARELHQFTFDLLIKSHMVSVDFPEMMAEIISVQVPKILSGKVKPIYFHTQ
Sequence of Retinoic acid receptor RXR-alpha (Homo sapiens) (P19793 whole entry, looked up, the tested form may be a part): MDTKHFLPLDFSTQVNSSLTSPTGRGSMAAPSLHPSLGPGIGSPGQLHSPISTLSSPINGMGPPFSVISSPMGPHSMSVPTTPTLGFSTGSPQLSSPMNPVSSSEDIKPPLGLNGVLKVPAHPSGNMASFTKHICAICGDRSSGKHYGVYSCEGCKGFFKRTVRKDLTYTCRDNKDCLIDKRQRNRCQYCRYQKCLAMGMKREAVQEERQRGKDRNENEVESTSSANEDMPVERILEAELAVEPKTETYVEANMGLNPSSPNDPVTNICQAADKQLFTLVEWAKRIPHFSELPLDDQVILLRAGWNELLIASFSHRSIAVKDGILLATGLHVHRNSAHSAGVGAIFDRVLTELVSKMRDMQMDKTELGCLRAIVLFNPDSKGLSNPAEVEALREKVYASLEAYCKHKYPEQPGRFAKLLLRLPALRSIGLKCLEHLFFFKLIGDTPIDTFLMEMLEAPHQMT
Sequence of Estrogen receptor (Homo sapiens) (P03372 whole entry, looked up): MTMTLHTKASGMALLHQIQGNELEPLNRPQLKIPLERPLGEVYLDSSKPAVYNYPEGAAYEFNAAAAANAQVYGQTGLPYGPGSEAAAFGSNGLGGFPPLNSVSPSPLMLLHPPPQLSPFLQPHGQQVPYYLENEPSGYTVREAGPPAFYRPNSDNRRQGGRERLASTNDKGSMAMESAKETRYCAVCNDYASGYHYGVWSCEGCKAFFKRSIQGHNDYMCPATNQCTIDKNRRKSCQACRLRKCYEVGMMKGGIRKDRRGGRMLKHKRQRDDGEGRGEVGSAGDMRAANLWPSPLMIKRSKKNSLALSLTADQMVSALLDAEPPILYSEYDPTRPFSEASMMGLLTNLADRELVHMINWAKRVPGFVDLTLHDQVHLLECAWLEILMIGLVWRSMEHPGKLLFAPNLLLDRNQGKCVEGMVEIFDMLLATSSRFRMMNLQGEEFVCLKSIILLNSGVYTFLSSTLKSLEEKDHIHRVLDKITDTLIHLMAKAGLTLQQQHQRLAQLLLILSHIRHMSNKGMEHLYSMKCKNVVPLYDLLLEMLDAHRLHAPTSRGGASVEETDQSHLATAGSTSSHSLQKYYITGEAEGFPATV
Sequence of mouse Estrogen Receptor alpha (Era), Esr1 (gene 13982) (P19785 whole entry, looked up): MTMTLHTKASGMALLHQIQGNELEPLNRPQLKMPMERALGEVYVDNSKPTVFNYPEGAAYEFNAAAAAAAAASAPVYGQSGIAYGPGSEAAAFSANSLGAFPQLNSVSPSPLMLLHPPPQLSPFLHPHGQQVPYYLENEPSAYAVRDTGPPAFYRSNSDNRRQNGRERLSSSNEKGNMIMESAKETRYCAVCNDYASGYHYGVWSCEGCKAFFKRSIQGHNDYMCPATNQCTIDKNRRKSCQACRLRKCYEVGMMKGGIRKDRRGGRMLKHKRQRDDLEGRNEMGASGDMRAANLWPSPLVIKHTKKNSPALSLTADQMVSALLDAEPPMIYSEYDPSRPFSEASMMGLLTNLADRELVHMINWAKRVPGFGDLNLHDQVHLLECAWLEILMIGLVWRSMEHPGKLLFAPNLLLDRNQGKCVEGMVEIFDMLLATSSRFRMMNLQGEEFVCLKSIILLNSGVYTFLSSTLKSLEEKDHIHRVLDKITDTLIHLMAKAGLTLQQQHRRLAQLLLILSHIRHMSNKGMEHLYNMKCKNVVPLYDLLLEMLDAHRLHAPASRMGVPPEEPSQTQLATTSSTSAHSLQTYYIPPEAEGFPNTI
Sequence of Estrogen receptor beta (Homo sapiens) (Q92731 whole entry, looked up, the tested form may be a part): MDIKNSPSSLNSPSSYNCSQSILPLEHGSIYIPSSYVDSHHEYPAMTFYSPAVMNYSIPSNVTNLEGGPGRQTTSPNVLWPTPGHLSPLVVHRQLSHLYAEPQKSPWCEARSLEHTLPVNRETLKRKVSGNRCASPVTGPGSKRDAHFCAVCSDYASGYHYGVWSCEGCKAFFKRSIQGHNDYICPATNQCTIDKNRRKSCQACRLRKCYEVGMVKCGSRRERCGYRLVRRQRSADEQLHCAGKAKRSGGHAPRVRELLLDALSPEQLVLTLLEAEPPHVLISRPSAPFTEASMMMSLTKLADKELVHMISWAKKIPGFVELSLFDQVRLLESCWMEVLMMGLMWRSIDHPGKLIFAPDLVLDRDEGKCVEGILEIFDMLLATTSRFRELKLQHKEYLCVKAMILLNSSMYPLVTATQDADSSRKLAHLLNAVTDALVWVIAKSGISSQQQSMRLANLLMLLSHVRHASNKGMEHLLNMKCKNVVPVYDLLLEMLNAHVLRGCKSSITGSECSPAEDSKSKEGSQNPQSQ

In general, AC50 refers to the midpoint of the concentration-response curve, whichever way the signal moves. Take `CN(C)C(=O)C1(N2CCCCC2)CCN(CC[C@@]2(c3ccc(Cl)c(Cl)c3)CN(C(=O)c3ccccc3)CCO2)CC1`: the AC50 in experiment [1] is 2.33 µM (active); in experiment [2], 0.203 µM (active); in experiment [4] it was 16.8 µM (active); in experiment [5] it was 14.8 µM (active). For the same compound, the compound was classed as inactive in experiment [3], in [6] and in experiment [7].
With `CC(=O)N1CCN(c2ccc(OC[C@H]3CO[C@](Cn4ccnc4)(c4ccc(Cl)cc4Cl)O3)cc2)CC1`, the AC50 was 9.91 µM (active) in [1]; 81.2 µM (active) in experiment [4]; 94 µM (active) in experiment [5]; 0.783 µM (active) in [9]; 1.42 µM (active) in [10]; 1.77 µM (active) in experiment [11]. The AC50 was 0.895 µM (active) in experiment [12] and 1 µM (active) in [13]. Moreover, the compound was classed as inactive in [2], in [8], in [6], in experiment [7] and in experiment [14].
For the compound `CN(C[C@@H](CC[N+]12CCC(C3CCCCC3)(CC1)CC2)c1ccc(Cl)c(Cl)c1)C(=O)c1cc(C(F)(F)F)cc(C(F)(F)F)c1`, the AC50 is 16.7 µM (active) in [15]; 1.38 µM (active) in [1]; 12.4 µM (active) in experiment [4]; 85.4 µM (active) in [16]; 78.1 µM (active) in [17]. Further, the compound was called inactive in experiment [2], in experiment [3], in experiment [8], in [5], in [6] and in [7].
As for `CCCCCCCCCCCC[N+](C)(C)C`, the AC50 is 13.7 µM (active) in experiment [15] and 7.96 µM (active) in [1]. Besides, the outcome in experiment [8], in [6], in experiment [7], in experiment [9], in [10] and in [11] was inactive. The outcome in experiment [12] and in [13] was inactive.
As to `CCCCCCCCN(C)CCCCCCCC`, the compound was classed as inactive in [2], in experiment [3], in [4], in experiment [5], in [18] and in experiment [19]. In addition, the call in experiment [6], in experiment [7], in experiment [9], in experiment [10], in [20] and in experiment [11] was inactive. Further, the compound was called inactive in experiment [12] and in experiment [13].
In the case of `Cc1cn([C@H]2C[C@H](N=[N+]=[N-])[C@@H](CO)O2)c(=O)[nH]c1=O`, the outcome in [1], in experiment [4], in experiment [5], in [16], in experiment [18] and in experiment [19] was inactive. In addition, the outcome in [6] and in experiment [7] was inactive.
In the case of `CCCCCc1ccc(N)cc1`, the AC50 in [2] was 0.0459 µM (active). Further, the compound was classed as inactive in experiment [2], in experiment [8], in experiment [4], in experiment [5], in [18] and in experiment [19]. Moreover, the outcome in experiment [6] and in experiment [7] was inactive.
As for `CCN(Cc1cccnc1)C(=O)c1cccc(Cl)c1[C@]1(C)C(=O)N(Cc2ccc(OC)cc2OC)c2ccc(Cl)cc21`, the outcome in experiment [3], in experiment [8], in experiment [4], in experiment [5], in experiment [18] and in [19] was inactive. Also, the compound was called inactive in experiment [6] and in [7]. Besides, the AC50 was 0.278 µM (active) in experiment [16] and 0.59 µM (active) in experiment [17].
Turning to `CC(C)(c1cc(Br)c(O)c(Br)c1)c1cc(Br)c(O)c(Br)c1`, the call in experiment [2], in experiment [8], in [19], in experiment [9], in [10] and in experiment [11] was inactive. The outcome in experiment [12] and in experiment [13] was inactive. Also, the AC50 is 70 µM (active) in experiment [16]; 20.6 µM (active) and 72.4 µM (active) in experiment [18]; 47.8 µM (active) in [19].
